RORgamma inh = inhibitors of mouse ROR gamma transcriptional activity. Drosophila S2 Gal4-RORgamma UAS-luciferase reporter, 20 h. Potency, µM (series often up to 53.6 µM), inactives show top-dose activity change, negative = inhibition, hits mostly inhibitors. actives 5.4% (n = 310,000); further: nearly all actives have a fitted effect of over 60% in size
Target sequence (P51450 whole entry, looked up, the tested form may be a part): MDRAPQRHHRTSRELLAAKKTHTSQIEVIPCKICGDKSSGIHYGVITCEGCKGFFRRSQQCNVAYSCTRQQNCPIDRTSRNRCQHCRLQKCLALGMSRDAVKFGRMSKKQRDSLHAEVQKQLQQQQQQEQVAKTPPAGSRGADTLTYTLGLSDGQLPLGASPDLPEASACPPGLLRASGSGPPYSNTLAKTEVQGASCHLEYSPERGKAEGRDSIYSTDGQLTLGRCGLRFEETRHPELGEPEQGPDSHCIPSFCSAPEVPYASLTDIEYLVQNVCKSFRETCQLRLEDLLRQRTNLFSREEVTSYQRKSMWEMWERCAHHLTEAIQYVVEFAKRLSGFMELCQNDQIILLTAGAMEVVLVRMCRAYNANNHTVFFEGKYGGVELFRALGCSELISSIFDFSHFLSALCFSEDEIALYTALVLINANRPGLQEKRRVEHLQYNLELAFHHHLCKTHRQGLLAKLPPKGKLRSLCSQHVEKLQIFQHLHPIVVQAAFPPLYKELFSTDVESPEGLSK
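Stable Schneider cell line, Gal4 DNA-binding domain fused to ROR gamma, UAS-luciferase. Cmpd 1 hr RT → CuSO4 700 uM final → 20 hr RT → luciferase reagent 10 min → luminescence.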
ELG1 repair inh = ELG1-dependent DNA repair inhibition; actives 2.3% (n = 330,000); AID 504467; HEK293T ELG1-luciferase reporter, luminescence, 16 h; DNA damage induced by 5-fluorouridine; Potency, µM (titrated, usually from 46.1 µM), for the others: at the highest dose activity change, negative = inhibition, hits mostly inhibitors; further: nearly all actives have a fitted effect of over 55% in size
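Luminescence from the luciferase reporter, measured 30 min after ONE-Glo reagent at room temperature, was the read-out. Beforehand, 2,000 cells per well were exposed for 16 hr at 37 °C to 5-fluorouridine together with compound or vehicle.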
DT40 TDP1 CPT = DT40-hTDP1 cell growth loss with CPT; chicken DT40 Tdp1-/-;hTDP1 cells + 20 nM CPT, ATP luminescence, 48 h; Potency, µM (top dose mostly 46.2 µM), for inactives: at the top dose activity change, negative = growth inhibition, usual class: inhibitors; actives 12% (n = 420,000); AID 686979; further: nearly all actives have a fitted effect of over 55% in size
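Chicken DT40 Tdp1-/- cells stably complemented with human TDP1 were seeded at 400 cells/well in medium containing 20 nM camptothecin, exposed to pin-transferred compounds, and grown at 37 °C for at least 48 hr. Viability was read as ATP luminescence.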
Gal4-VP16 FLuc = counter-screen for ROR gamma inhibitors: Gal4-VP16 reporter. actives 3.5% (n = 310,000). AID 2546. Potency, µM (series often up to 53.6 µM), for the others: at the highest dose activity, negative = inhibition, actives largely listed as inhibitors. Drosophila S2 Gal4-VP16 UAS-luciferase, luminescence, 20 h;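 further: Gal4-VP16 expression switched on by copper sulfate through the metallothionein promoter; nearly all actives have a fitted effect of over 50% in size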
TDP1 cell noCPT = qHTS for Inhibitors of human tyrosyl-DNA phosphodiesterase 1 (TDP1): qHTS in cells in absence of CPT | DT40 Tdp1-/- hTDP1 cells, no CPT, ATP luminescence, 48 h | Potency, µM (series often up to 46.2 µM), for the others: at the top dose activity change, negative = growth inhibition, most hits filed as inhibitors | actives 15% (n = 420,000); further: nearly all actives have a fitted effect of over 55% in size
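DT40 Tdp1-/-;hTDP1 cells, no CPT (DMSO vehicle only), 400 cells/well; compounds pin-transferred; ≥48 hr, 37 °C; CellTiter-Glo 30 min RT dark, luminescence read.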
ALOX12 inh = inhibitors of human 12S-lipoxygenase ALOX12; actives 1.1% (n = 580,000); Potency, µM (highest dose often 108 µM), for the others: at the highest dose activity change, negative = inhibition, hits mostly inhibitors; purified 12hLO, xylenol orange hydroperoxide absorbance
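Hydroperoxide product was detected by ferrous iron/xylenol orange as the 573 to 405 nm absorbance ratio. Arachidonic acid at 40 uM (final) was turned over for 30 min at room temperature by 150 nM human 12hLO, pH 7.0 Hepes buffer, after 15 min compound preincubation.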
Starred values were filed as active, the others as inactive; ? = inconclusive; nt = no result given; [ ] = another dose, or the depositor's remark. Only some compounds are listed: those with a hit (about 15% of all), similar ones and a draw of the others. The call rests on the fitted dose curve; in most records, active means well fitted curve in the direction sought with a large enough effect; inconclusive means small, poorly fitted or top-dose-only effect, or another doubt; inactive means no such curve, though single readings can be large; an effect the other way counts as inactive or inconclusive. On the % scale 0 is the no-effect control and ±100 the full control effect; potency means the concentration at half of the fitted maximal effect.

SMILES	RORgamma inh	ELG1 repair inh	DT40 TDP1 CPT	Gal4-VP16 FLuc	TDP1 cell noCPT	ALOX12 inh
O=C(NC1CCCN(c2cc(-c3ccc(F)cc3)[nH]n2)C1)c1cc(F)ccc1F (centres undefined)	nt	nt	nt	nt	nt	20.8%
CCOC(=O)COc1ccc2c(C)c(Cc3ccccc3)c(=O)oc2c1C	nt	nt	nt	nt	nt	-27.0%
O=C(CN(c1ccccc1)S(=O)(=O)c1ccccc1)Nc1ccccc1C(=O)NCc1ccco1	15.1%	?	?	-1.5%	16.4µM*	-22.5%
O=C(Nc1ccc(F)cc1F)N1CCN(c2ccc(Cl)c(Cl)c2)CC1	nt	nt	6.51µM*	nt	4.61µM*	-24.6%
Cc1c(/C=N/NC(N)=O)c2ccccn2c1C(=O)c1ccncc1	-32.6%	?	?	-5.1%	-20.4%	?
CCCCN(C)S(=O)(=O)c1cc2c(cc1Br)CCN2C(=O)C1CC1	nt	nt	4.11µM*	nt	3.66µM*	6.9%
COc1ccc(-c2nc(CSCC(=O)N3CCN(Cc4ccc5c(c4)OCO5)CC3)c(C)o2)cc1	nt	nt	nt	nt	nt	-23.7%
Cc1ccc(C)c(CN2CCn3c(nn(Cc4ccccc4C)c3=O)C2=O)c1	nt	nt	nt	nt	nt	-5.3%
CCc1cnc2c(c1SCC(=O)c1ccc(Cl)cc1)c(=O)n(C)c(=O)n2C	nt	nt	13µM*	nt	20.6µM*	-12.2%
COc1ccc(-c2cc(C(=O)N3CCCCC3)c3ccccc3n2)cc1	nt	?	16.4µM*	nt	?	7.6%
COc1ccc(-c2cc(C(=O)Nc3ccc(C(N)=O)cc3)c3ccccc3n2)cc1OC	-10.9%	?	?	-11.8%	5.8µM*	?
CCOc1cccc(CNC(=O)c2ccc(Cn3ccn4nc5c(c4c3=O)CCCC5)cc2)c1	nt	nt	nt	nt	nt	24.0%
COC(=O)c1ccc(Oc2nc(Nc3ccccc3)nc(N(C)C)n2)cc1	-27.3%	?	?	-0.6%	20.6µM*	-0.1%
CCCc1ccc(OCc2nc(-c3ccc(NC(=O)c4ccco4)cc3)no2)cc1	14.3%	?	?	11.3%	?	0.0%
COc1ccc2cc(C#N)c(SCC(=O)N3CCCC3)nc2c1	6.4%	5.7%	?	14.7%	?	?
COc1ccccc1C1CC(=O)Nc2cc(C)c(C)cc21 (centres undefined)	-2.8%	?	6.51µM*	-2.8%	8.2µM*	-11.8%
CCOC(=O)c1c(C)nn(-c2ccc(NC(=O)/C=C/C(=O)O)cc2)c1C	-20.3%	?	-13.8%	6.9%	1.46µM*	?
O=C(N/N=C/c1c(F)cccc1Cl)C1CC1	1.6%	17.9%	-11.8%	-8.3%	11.2%	120.4%
COCCn1cnnc1CCNC(=O)c1oc2cc(OC)ccc2c1C	nt	nt	nt	nt	nt	28.9%
Cc1cc2c(cc1C)C(c1ccccc1OC(C)C)CC(=O)N2 (centres undefined)	11.4%	0.3%	?	3.3%	?	-29.4%
Cc1cccc(-n2nnnc2C2(NCc3ccccc3)CCCC2)c1	nt	nt	nt	nt	nt	8.3%
Cn1c(=O)c2c(nc(N3CCOCC3)n2CCSc2ncccn2)n(C)c1=O	10.8%	0.3%	20.6µM*	-1.9%	23.1µM*	22.6%
O=C(CCN1CCOCC1)c1ccc(Cl)cc1	?	10.7%	2.91µM*	?	2.59µM*	-21.3%
CCS(=O)(=O)c1ccc(C=NNc2nc3ccccc3o2)cc1	nt	nt	?	nt	23.1µM*	-4.8%
COc1cc(Br)cc(/C=N/NC(=O)Cc2ccccc2)c1O	nt	nt	0.517µM*	nt	0.461µM*	12.4%
SMILES	RORgamma inh	ELG1 repair inh	DT40 TDP1 CPT	Gal4-VP16 FLuc	TDP1 cell noCPT	ALOX12 inh
COC(=O)CCn1[nH]c(=O)c2ccccc2c1=O	19.1%	-3.4%	18.7%	0.4%	-10.6%	-30.5%
COc1ccc(OC)c(S(=O)(=O)Nc2ccc(O)c3ccccc23)c1	10µM*	10.3µM*	2.06µM*	3.6%[0.365 µM]	3.26µM*	?
CCC(=O)N1CC(n2cc(C(=O)NCC3CC3)nn2)C1	nt	nt	nt	nt	nt	-8.4%
CCOc1cccc(CN2C[C@@H](CO)[C@H](C3CCN(C(C)=O)CC3)C2)c1	nt	nt	nt	nt	nt	64.5%
O=C(Cn1nc(-c2cccs2)ccc1=O)Nc1ccc(Br)cc1	23.1%	12.7%	-1.8%	-0.7%	0.6%	-11.3%
CCc1ccc(S(=O)(=O)/N=C2\C=C(Nc3ccc(C(=O)O)cc3)C(=O)c3ccccc32)cc1	11.2µM*	4.61µM*	18.4µM*	?	23.1µM*	-21.5%
Cc1ccc(OCC(O)Cn2c(=N)n(CCN3CCCCC3)c3ccccc32)cc1 (centres undefined)	-19.1%	-14.4%	5.17µM*	-1.8%	23.1µM*	-8.1%
COc1ccccc1NCC(=O)NNC(=O)COc1ccc2ccccc2c1	nt	nt	nt	nt	nt	1.6%
CCc1ccc(NC(=O)CCC(=O)N2CCSc3ccccc32)cc1	17.9%	-1.4%	20.6µM*	-2.8%	?	383.7%
COC(=O)c1ccc(C)c(-n2c(=O)n(Cc3ccccc3)c(=O)c3[nH]cnc32)c1	14.5%	-4.3%	?	6.4%	20.6µM*	-11.6%
O=C(O)C(c1c[nH]c2ccc(Cl)cc12)N1CCN(Cc2ccccc2)CC1 (centres undefined)	nt	nt	nt	nt	nt	-23.8%
Cc1ccccc1CC(=O)NC1CCN(c2cc(-c3ccccc3)[nH]n2)CC1	nt	nt	nt	nt	nt	33.4%
COc1ccc(S(=O)(=O)NCC2CCC(C(=O)N[C@@H](C)C(=O)NCc3ccco3)CC2)cc1 (some centres undefined)	nt	nt	nt	nt	nt	-13.3%
CN(Cc1cccs1)C(=O)CC1CCCC1	nt	nt	nt	nt	nt	-50.4%
COc1ccccc1-c1cc(NC=O)c2ncc(-c3cccc(C(F)(F)F)c3)n2c1	nt	nt	?	nt	18.4µM*	-30.0%
CCC(c1nnnn1Cc1cccs1)N1CCN(c2nc3ccccc3s2)CC1 (centres undefined)	?	?	?	2.8%	?	-18.6%
COc1ccc(-c2cc(C)no2)cc1S(=O)(=O)N(C)c1ccc(C)cc1	17.5%	-24.8%	10.3µM*	-3.9%	9.2µM*	-1.6%
CCc1cccc(N2C(=O)N(CC(=O)NCc3cccc(OC)c3OC)c3ccccc3S2(=O)=O)c1	nt	nt	13µM*	nt	?	-12.0%
COc1ccc(COCCN2CCN(S(=O)(=O)c3ccc(C)cc3)CCC2=O)cc1	?	-13.0%	20.6µM*	-7.7%	?	?
Cc1ccc2nc(NC(=O)c3cccs3)sc2c1	?	?	-23.4%	-29.8%	-7.9%	2.4%
O=C(c1ccc(F)cc1)N1CCC(c2n[nH]c(=O)n2-c2ccccc2)CC1	nt	nt	nt	nt	nt	1.2%

Bioassay records: PubChem BioAssay, National Center for Advancing Translational Sciences (NCATS)
